Experimental data as given in PubChem BioAssay (Tox21).
Records with an inconclusive call do not appear. Calls of active or inactive are those of the source. Unless noted, calls follow the shape of the full dose curve.

Key:
[1] = qHTS assay to identify small molecule antagonists of the sonic hedgehog signaling (Shh) pathway (AID 1259369); also: nearly all actives have a fitted effect of over 45% in size; also: potency is read from the fitted curve at half-maximal effect
Summary of the method: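 Conditioned medium drives Shh signalling in 3T3Gli1-Luc cells; compounds in DMSO co-applied, 24hr at 37 C, then luciferase luminescence.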

[2] = target: Estrogen receptor beta (Homo sapiens) (UniProt Q92731); assay: qHTS assay to identify small molecule agonists of the estrogen receptor beta (ER-beta) signaling pathway (AID 1259377; active = well fitted activation curve with a large enough effect in the signal ratio in the repeat runs, not every such curve was filed as active; the % refers to the signal ratio)
Summary of the method: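 Beta-lactamase reporter readout: fluorescence of LiveBLAzer B/G FRET substrate after 2 h at room temperature, following 16 h compound treatment of ER-beta-UAS-bla HEK293T cells at 37C in 2% charcoal-stripped FBS medium.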

[3] = qHTS assay to identify small molecule agonists of the androgen receptor (AR) signaling pathway in the presence of an antagonist - cell viability counter screen (AID 1259379; active = well fitted curve in the direction sought with a large enough effect in the repeat runs; an effect the other way counts as inactive or inconclusive;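 also: MDA-kb2 human breast cancer cells carrying an MMTV luciferase reporter; series mostly up to about 92 µM; nearly all actives have a fitted effect of over 25% in size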)
Summary of the method: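 A CellTiter-Fluor read-out measured viability of MDA-kb2 reporter cells (MMTV promoter with AR and GR response elements). Treatment: nilutamide 3.0uM final with compounds at 15 concentrations, 16 hr, 37C, 0% CO2.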

[4] = qHTS assay to identify small molecule agonists of the estrogen receptor beta (ER-beta) signaling pathway - cell viability counter screen (AID 1259380; active = well fitted curve in the direction sought with a large enough effect in the repeat runs; an effect the other way counts as inactive or inconclusive; also: nearly all actives have a fitted effect of over 30% in size)
Summary of the method: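 Cells used were ER-beta-UAS-bla HEK293T in medium with 2% charcoal-stripped FBS. They were treated for 16 hr at 37C. Viability came from CellTiter-Glo luminescence.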

[5] = qHTS assay to identify small molecule antagonists of the estrogen receptor beta (ER-beta) signaling pathway - cell viability counter screen (AID 1259382; active = well fitted curve in the direction sought with a large enough effect in the repeat runs; an effect the other way counts as inactive or inconclusive; also: series mostly up to about 92 µM; nearly all actives have a fitted effect of over 55% in size)
Summary of the method: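 Agonist-stimulated (1nM E2) ER-beta-UAS-bla HEK293T cells are incubated with library compounds for 16 hr at 37C. Cell viability is then assessed in the reporter-assay wells by adding CellTiter-Glo and reading luminescence after 30 min.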

[6] = target: Progesterone receptor (Homo sapiens) (UniProt P06401); assay: qHTS assay to identify small molecule agonists of the progesterone receptor (PR) signaling pathway (AID 1346784); also: nearly all actives have a fitted effect of over 30% in size
Summary of the method: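 HEK 293T PR-UAS-bla reporter cells, 2% charcoal-stripped FBS; 6 hr settle at 37C/5% CO2, compound (DMSO) 16 hr, LiveBLAzer B/G FRET substrate 2 hr RT, fluorescence intensity read.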

[7] = qHTS assay to identify small molecule antagonists of the progesterone receptor (PR) signaling pathway - cell viability counter screen (AID 1346798; active = well fitted curve in the direction sought with a large enough effect in the repeat runs; an effect the other way counts as inactive or inconclusive; also: series mostly up to about 92 µM; nearly all actives have a fitted effect of over 50% in size)
Summary of the method: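 Luminescence readout (CellTiter-Glo, 30 min, RT) of viability in PR-UAS-bla HEK293T cells exposed to compound and R5020 agonist for 16 hr at 37C, 5% CO2; run in the same wells as the beta-lactamase reporter read.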

[8] = qHTS assay to identify small molecule agonists of the progesterone receptor (PR) signaling pathway - cell viability counter screen (AID 1346799); also: nearly all actives have a fitted effect of over 45% in size
Summary of the method: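 HEK293T PR-UAS-bla, 3,000 cells/well, 2% charcoal-stripped FBS; 6 h settle, compound 16 h at 37C/5% CO2; LiveBLAzer 2 h RT, then CellTiter-Glo 30 min RT, luminescence read.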

[9] = qHTS assay to identify small molecule agonists of the TGF-beta/Smad signaling pathway - cell viability counter screen (AID 1346829; active = well fitted curve in the direction sought with a large enough effect in the repeat runs; an effect the other way counts as inactive or inconclusive; also: top concentration of the series differs between compounds; nearly all actives have a fitted effect of over 45% in size)
Summary of the method: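 Here the cytotoxicity of library compounds is measured in SBE-bla HEK 293T cells treated for 5 hr, using CellTiter-Glo added to wells already read for the beta-lactamase reporter.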

[10] = qHTS assay to identify small molecule agonists of the TGF-beta/Smad signaling pathway (AID 1346859; active = well fitted activation curve with a large enough effect in the signal ratio in the repeat runs, not every such curve was filed as active; the % refers to the signal ratio; also: series mostly up to about 77 µM)
Summary of the method: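 Read-out: fluorescence at 460 and 530 nm (405 nm excitation) after a 2 hr room-temperature incubation with beta-lactamase FRET substrate. SBE-bla HEK 293T cells had been treated with test compounds for 5 hr at 37 C.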

[11] = target: Thyrotropin-releasing hormone receptor (Homo sapiens) (UniProt P34981); assay: qHTS assay to identify small molecule antagonists of the thyrotropin-releasing hormone receptor (TRHR) signaling pathway (AID 1346877; active = well fitted inhibition curve with a large enough effect in the repeat runs, not every such curve was filed as active; also: series mostly up to about 51 µM)
Summary of the method: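 Screening used HEK293 cells engineered with TRHR, with a brief 5 min room-temperature compound exposure preceding addition of TRH to 1 nM. The read-out was kinetic calcium-dye fluorescence, concentration-response from 15 doses in triplicate.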

[12] = target: Thyrotropin-releasing hormone receptor (Homo sapiens) (UniProt P34981); assay: qHTS assay to identify small molecule agonists of the thyrotropin-releasing hormone receptor (TRHR) signaling pathway (AID 1346891);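 also: HEK293 cells expressing TRHR with calcium dye readout; series mostly up to about 58 µM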
Summary of the method: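 HEK293/TRHR cells, 1500 per well, 18 h 37 °C; Ca dye 2 h 37 °C; pin-tool compound addition (agonist mode); kinetic fluorescence 3 min, 1 s reads; 15 concentrations, triplicate.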

[13] = target: Estrogen receptor beta (Homo sapiens) (UniProt Q92731); assay: qHTS assay to identify small molecule antagonists of the estrogen receptor beta (ER-beta) signaling pathway (AID 1259378; active = well fitted inhibition curve with a large enough effect in the signal ratio in the repeat runs, not every such curve was filed as active; the % refers to the signal ratio)
Summary of the method: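 ER-beta-UAS-bla HEK293T (GripTite) cells in 2% charcoal-stripped FBS medium were preincubated 6 hr at 37C, dosed with compound, then stimulated with 1 nM E2 (final) for 16 hr; beta-lactamase reporter read by B/G FRET fluorescence after 2 hr substrate loading.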

[14] = target: Androgen receptor (Homo sapiens) (UniProt P10275); assay: qHTS assay to identify small molecule agonists of the androgen receptor (AR) signaling pathway in the presence of an antagonist (AID 1259381); also: nearly all actives have a fitted effect of over 15% in size
Summary of the method: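 Using human MDA-kb2 cells with an MMTV promoter–luciferase construct (AR and GR response elements), agonist activity is scored under 3.0uM nilutamide (final) co-treatment; 16hr incubation, 37C, luminescence readout via ONE-Glo.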

[15] = target: Estrogen receptor (Homo sapiens) (UniProt P03372); assay: qHTS assay to identify small molecule agonists of the estrogen receptor alpha (ER-alpha) signaling pathway in the presence of an antagonist (AID 1259383); also: top concentration of the series differs between compounds; nearly all actives have a fitted effect of over 15% in size
Summary of the method: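 Using VM7Luc4E2 cells seeded 24hr before treatment, antagonist ICI-182,780 (10.0nM final) was added, followed by compounds at 15 concentrations. Plates incubated 22hr; ONE-Glo luminescence quantified reporter activity.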

[16] = qHTS assay to identify small molecule agonists or antagonists of the thyroid stimulating hormone receptor (TSHR) signaling pathway - wild type cell line counter screen (AID 1259384)
Summary of the method: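 Wild-type HEK293 cells were plated 18 h at 37 C/5% CO2, pin-dosed with compound plus Ro20-1724 medium, held 30 min at room temperature, then given cAMP-d2 and anti-cAMP-cryptate; fluorescence was read after 1 h. Fifteen concentrations, triplicate.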

[17] = target: Thyrotropin receptor (Homo sapiens) (UniProt P16473); assay: qHTS assay to identify small molecule antagonists of the thyroid stimulating hormone receptor (TSHR) signaling pathway (AID 1259385); also: nearly all actives have a fitted effect of over 20% in size
Summary of the method: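 TSHR-HEK293 cells were plated and held 18 h at 37C/5% CO2, then given compound plus Ro20-1724 and stimulated with TSH at 1.5 ng/mL final. After 30 min at room temperature, cAMP was detected with cAMP-d2/anti-cAMP-cryptate (1 h) by fluorescence.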

[18] = target: Progesterone receptor (Homo sapiens) (UniProt P06401); assay: qHTS assay to identify small molecule antagonists of the progesterone receptor (PR) signaling pathway (AID 1346795; active = well fitted inhibition curve with a large enough effect in the signal ratio in the repeat runs, not every such curve was filed as active; the % refers to the signal ratio)
Summary of the method: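 Beta-lactamase reporter, HEK293T PR-UAS-bla line; 2% charcoal-stripped FBS; 6 hr pre-incubation, 37C/5% CO2. Compound + R5020 1 nM final, 16 hr. LiveBLAzer B/G FRET substrate, 2 hr RT; fluorescence intensity read.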

[19] = qHTS assay to identify small molecule antagonists of the TGF-beta/Smad signaling pathway - cell viability counter screen (AID 1346824; active = well fitted curve in the direction sought with a large enough effect in the repeat runs; an effect the other way counts as inactive or inconclusive; also: nearly all actives have a fitted effect of over 50% in size)
Summary of the method: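 SBE-bla HEK 293T cells were plated overnight at 37 C, then given compounds in DMSO plus TGF-beta1 (added as 0.25 ng/mL solution) for 5 hr. After the bla read, CellTiter-Glo was added to the same wells and luminescence read after 30 min at room temperature.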

[20] = qHTS assay to identify small molecule agonists of the estrogen receptor alpha (ER-alpha) signaling pathway in the presence of an antagonist - cell viability counter screen (AID 1259386; active = well fitted curve in the direction sought with a large enough effect in the repeat runs; an effect the other way counts as inactive or inconclusive;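 also: series mostly up to about 92 µM; cells exposed to compounds for 22 h at 37 °C before the viability read; nearly all actives have a fitted effect of over 30% in size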)
Summary of the method: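 ICI-182,780 at 10.0nM final accompanies the compound titration (15 concentrations, 22hr, 37C) on VM7Luc4E2 cells. The CellTiter-Fluor fluorescence readout runs in the same wells as the luciferase assay.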
% is scaled to controls: 0 for no effect and ±100 for the full control effect.

Chain of Progesterone receptor (Homo sapiens) (P06401 whole entry, looked up): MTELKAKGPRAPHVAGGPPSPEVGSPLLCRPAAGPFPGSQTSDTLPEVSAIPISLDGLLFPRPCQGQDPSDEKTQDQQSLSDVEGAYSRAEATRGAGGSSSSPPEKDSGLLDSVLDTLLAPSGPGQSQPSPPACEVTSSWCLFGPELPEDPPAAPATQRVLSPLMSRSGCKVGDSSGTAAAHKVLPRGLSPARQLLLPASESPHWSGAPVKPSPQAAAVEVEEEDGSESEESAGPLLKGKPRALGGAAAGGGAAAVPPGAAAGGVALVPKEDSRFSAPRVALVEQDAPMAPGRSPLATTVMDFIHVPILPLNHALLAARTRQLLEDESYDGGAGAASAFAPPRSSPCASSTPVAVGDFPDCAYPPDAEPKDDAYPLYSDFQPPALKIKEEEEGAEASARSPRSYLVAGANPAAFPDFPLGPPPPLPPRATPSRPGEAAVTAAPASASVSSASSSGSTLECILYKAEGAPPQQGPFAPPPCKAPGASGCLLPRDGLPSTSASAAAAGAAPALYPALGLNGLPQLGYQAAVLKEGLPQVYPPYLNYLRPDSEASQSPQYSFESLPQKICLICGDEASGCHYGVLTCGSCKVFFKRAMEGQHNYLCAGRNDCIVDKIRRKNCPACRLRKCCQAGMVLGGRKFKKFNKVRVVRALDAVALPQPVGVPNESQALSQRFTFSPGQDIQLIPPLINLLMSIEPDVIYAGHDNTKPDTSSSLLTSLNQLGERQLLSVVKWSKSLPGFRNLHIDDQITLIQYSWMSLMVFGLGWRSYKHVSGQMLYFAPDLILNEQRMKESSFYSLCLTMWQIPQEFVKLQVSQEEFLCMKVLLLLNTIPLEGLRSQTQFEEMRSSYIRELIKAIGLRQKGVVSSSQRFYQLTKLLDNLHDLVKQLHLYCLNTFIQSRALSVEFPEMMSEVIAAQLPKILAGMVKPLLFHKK
Chain of Estrogen receptor beta (Homo sapiens) (Q92731 whole entry, looked up): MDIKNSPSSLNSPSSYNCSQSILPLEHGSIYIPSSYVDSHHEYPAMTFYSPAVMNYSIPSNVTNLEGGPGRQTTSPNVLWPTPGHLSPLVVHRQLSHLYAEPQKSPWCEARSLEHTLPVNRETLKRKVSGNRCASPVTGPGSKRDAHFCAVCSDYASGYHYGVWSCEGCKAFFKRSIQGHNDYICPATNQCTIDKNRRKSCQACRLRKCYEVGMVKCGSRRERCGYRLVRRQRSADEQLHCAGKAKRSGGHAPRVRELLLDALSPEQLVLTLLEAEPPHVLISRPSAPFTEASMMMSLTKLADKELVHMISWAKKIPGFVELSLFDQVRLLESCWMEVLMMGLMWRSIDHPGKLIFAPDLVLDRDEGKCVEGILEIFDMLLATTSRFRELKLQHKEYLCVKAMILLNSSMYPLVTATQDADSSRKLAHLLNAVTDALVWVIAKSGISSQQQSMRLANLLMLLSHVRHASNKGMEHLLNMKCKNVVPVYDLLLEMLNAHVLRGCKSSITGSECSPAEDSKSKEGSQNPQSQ
Chain of Thyrotropin-releasing hormone receptor (Homo sapiens) (P34981 whole entry, looked up): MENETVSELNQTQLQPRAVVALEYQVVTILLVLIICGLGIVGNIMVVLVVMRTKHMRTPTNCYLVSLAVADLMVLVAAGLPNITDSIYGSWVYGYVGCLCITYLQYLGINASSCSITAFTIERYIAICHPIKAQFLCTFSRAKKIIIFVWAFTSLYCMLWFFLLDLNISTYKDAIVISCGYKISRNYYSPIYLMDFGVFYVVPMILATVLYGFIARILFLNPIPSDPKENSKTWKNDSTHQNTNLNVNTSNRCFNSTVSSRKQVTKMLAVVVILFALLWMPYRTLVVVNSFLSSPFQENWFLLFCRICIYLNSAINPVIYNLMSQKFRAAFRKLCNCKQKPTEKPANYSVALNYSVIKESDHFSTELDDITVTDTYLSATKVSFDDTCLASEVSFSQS
Chain of Thyrotropin receptor (Homo sapiens) (P16473 whole entry, looked up): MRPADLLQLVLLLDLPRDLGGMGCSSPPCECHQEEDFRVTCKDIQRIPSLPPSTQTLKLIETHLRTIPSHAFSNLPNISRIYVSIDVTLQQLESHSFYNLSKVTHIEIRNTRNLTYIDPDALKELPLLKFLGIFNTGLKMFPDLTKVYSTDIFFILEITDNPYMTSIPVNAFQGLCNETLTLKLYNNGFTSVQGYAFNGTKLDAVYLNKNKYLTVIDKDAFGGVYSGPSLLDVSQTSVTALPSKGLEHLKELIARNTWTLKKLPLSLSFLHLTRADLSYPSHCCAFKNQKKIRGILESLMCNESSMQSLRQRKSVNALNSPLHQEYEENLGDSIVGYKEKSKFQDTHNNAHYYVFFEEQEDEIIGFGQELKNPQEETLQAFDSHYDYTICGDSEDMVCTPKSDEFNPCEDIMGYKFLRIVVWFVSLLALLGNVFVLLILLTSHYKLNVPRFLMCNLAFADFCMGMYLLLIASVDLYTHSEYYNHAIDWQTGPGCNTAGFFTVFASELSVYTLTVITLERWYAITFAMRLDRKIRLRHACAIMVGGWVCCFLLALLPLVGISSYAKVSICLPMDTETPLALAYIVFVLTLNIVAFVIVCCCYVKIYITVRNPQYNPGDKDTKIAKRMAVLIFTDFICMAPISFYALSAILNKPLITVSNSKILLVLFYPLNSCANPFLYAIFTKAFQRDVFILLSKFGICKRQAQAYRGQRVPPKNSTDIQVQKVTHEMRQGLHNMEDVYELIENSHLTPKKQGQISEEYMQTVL
Chain of Estrogen receptor (Homo sapiens) (P03372 whole entry, looked up): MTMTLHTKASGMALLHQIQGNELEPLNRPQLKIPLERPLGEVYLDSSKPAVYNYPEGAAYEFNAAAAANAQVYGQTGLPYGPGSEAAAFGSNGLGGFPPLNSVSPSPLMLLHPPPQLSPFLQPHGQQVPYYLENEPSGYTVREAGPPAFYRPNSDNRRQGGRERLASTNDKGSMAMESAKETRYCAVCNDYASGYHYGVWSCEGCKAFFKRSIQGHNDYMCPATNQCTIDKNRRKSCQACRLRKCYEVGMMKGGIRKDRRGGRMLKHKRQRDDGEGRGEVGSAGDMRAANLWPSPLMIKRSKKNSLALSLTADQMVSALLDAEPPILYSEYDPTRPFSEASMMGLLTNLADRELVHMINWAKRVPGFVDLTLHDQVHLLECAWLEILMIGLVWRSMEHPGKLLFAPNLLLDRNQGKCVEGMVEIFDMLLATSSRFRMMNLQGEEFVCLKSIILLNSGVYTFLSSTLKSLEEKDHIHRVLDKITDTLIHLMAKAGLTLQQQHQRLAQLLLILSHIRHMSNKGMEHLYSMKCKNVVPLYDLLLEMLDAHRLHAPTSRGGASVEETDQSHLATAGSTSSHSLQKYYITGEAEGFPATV
Chain of Androgen receptor (Homo sapiens) (P10275 whole entry, looked up): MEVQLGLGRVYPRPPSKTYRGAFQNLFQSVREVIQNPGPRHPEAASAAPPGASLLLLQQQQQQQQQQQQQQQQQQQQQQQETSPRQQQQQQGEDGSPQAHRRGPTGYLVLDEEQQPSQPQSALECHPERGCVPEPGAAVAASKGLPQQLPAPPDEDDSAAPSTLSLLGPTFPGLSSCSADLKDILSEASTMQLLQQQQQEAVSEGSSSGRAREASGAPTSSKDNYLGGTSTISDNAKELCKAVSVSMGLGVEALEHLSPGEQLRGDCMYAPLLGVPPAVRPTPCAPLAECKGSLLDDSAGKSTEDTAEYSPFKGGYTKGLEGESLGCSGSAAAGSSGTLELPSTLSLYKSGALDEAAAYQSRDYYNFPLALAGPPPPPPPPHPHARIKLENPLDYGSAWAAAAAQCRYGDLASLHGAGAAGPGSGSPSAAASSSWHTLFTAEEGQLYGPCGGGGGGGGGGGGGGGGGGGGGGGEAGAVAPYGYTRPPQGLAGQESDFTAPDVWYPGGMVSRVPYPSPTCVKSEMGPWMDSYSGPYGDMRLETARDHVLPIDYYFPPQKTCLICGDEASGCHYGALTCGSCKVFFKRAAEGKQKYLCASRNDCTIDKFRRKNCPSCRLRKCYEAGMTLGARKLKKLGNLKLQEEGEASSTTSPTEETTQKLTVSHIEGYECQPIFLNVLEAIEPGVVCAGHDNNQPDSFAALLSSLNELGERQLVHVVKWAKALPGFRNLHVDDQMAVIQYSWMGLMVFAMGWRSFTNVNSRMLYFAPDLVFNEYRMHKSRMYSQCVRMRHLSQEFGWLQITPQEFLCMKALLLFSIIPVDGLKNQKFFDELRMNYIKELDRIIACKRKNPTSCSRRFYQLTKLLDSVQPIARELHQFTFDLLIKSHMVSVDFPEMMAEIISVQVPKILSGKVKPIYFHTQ

Nc1ncn([C@H]2C[C@H](O)[C@@H](CO)O2)c(=O)n1
inactive: Potency [1] | Potency [2] | Potency [3] | Potency [4] | Potency [5] | Potency [6] | Potency [7] | Potency [8] | outcome [9] | Potency [10] | outcome [11] | Potency [12]

CCOC(=O)C(O)c1ccccc1 (stereo not drawn)
inactive: Potency [1] | Potency [13] | Potency [3] | Potency [4] | Potency [14] | Potency [5] | Potency [15] | Potency [16] | Potency [17] | Potency [6] | Potency [18] | Potency [7] | Potency [8] | Potency [19] | outcome [9] | Potency [10] | outcome [11] | Potency [12]

CCCCCCCCCOS(=O)(=O)O
inactive: Potency [1] | Potency [13] | Potency [3] | Potency [4] | Potency [5] | Potency [15] | Potency [16] | Potency [17] | Potency [20] | Potency [6] | Potency [18] | Potency [8] | outcome [9] | Potency [10] | outcome [11] | Potency [12]

COc1ccc(C(=O)N2CCN(CC(=O)N3CCOCC3)CC2)cc1
inactive: Potency [1] | Potency [13] | Potency [3] | Potency [4] | Potency [5] | Potency [15] | Potency [16] | Potency [17] | Potency [20] | Potency [6] | Potency [7] | Potency [8] | Potency [19] | outcome [9] | Potency [10] | outcome [11] | Potency [12]

Nc1cc(C(=O)O)c(O)c(S(=O)(=O)O)c1
inactive: Potency [1] | Potency [13] | Potency [3] | Potency [4] | Potency [5] | Potency [16] | Potency [6] | Potency [18] | Potency [7] | Potency [19] | outcome [9] | Potency [10] | outcome [11] | Potency [12]

COCC(C)OC(C)=O (stereo not drawn)
inactive: Potency [1] | Potency [13] | Potency [3] | Potency [4] | Potency [5] | Potency [15] | Potency [20] | Potency [6] | Potency [7] | Potency [8] | Potency [19] | outcome [9] | Potency [10]

C/C=C/C(=O)CC
active: Potency [1] 5.9 µM
inactive: activation [2] -1.08% [at 19 µM] | activity change, negative = cytotoxicity [3] 0.797% [at 19 µM] | activity change, negative = cytotoxicity [4] 5.9% [at 19 µM] | activity change, negative = cytotoxicity [5] 2.99% [at 19 µM] | Potency [15] | cAMP activity change [16] -0.0314% [at 18.9 µM, stronger effect = higher value] | activity change, negative = inhibition [17] 0.568% [at 19 µM] | activity change, negative = cytotoxicity [20] 2.64% [at 19 µM] | activation [6] 0.707% [at 19 µM] | activity change, negative = cytotoxicity [8] -14.3% [at 19 µM] | viability change, negative = cytotoxic [19] -21.1% [at 15.8 µM] | activity change, negative = cytotoxicity [9] -6.07% [at 15.8 µM] | activation [10] 4.38% [at 15.8 µM] | activity, negative = inhibition [11] -0.562% [at 10.5 µM] | activation [12] -0.663% [at 11.8 µM]

CC(C)(C)Cl
inactive: Potency [1] | Potency [13] | Potency [3] | Potency [4] | Potency [5] | Potency [15] | Potency [16] | Potency [17] | Potency [6] | Potency [18] | Potency [7] | Potency [8] | Potency [19] | outcome [9] | Potency [10] | outcome [11] | Potency [12]
